Source: PubChem BioAssay
ELG1 genotoxic = inducers of genotoxicity in HEK293T ELG1-luciferase cells. HEK293T ELG1-luciferase reporter, luminescence, 16 h. Potency, µM (highest dose often 46 µM), for inactives: top-dose activity change, positive = activation, actives largely listed as activators. hit rate 1.3% among 330,000. AID 504466; also: % of control where 0% means no effect; nearly all actives have a fitted effect of over 60% in size
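Luminescence read-out: rising ELG1-luciferase signal, reflecting elevated ELG1 protein under genetic stress, flags genotoxic compounds. Cells were treated for 16 hr at 37 °C before ONE-Glo detection.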
SMN2 splice enh = enhancers of SMN2 splice variant expression | hit rate 2.8% among 210,000 | HEK293 SMN2-luciferase splicing reporter, luminescence, 30-36 h | AID 1458 | Potency, µM (top dose mostly 46.1 µM), for inactives: at the highest dose activity change, positive = activation, actives largely listed as activators; also: % of control where 0% means no effect; nearly all actives have a fitted effect of over 55% in size
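HEK293 cells carry an SMN2 minigene-luciferase reporter in which exon 7 inclusion puts luciferase in frame. Cells were seeded at 2000 cells/well, attached for 10-12 hours, then exposed to compounds for 30-36 hours at 37C before ONE-Glo luminescence.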
NPC1 prom act = activators of NPC1 promoter; Huh7 NPC1 promoter luciferase reporter, 24 h; Potency, µM (highest dose often 9.22 µM), inactives show top-dose activation, hits mostly activators; hit rate 2.4% among 320,000; also: % of control where 0% means no effect; nearly all actives have a fitted effect of over 60% in size
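Stable NPC1-promoter luciferase Huh7 line; cpd (DMSO) 24 h, 37 °C, 5% CO2; Amplite luciferase reagent 10 min RT; luminescence readout. qHTS format.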
Rab9 prom act = activators of Rab9 promoter | AID 485297 | hit rate 2.8% among 320,000 | Huh7 Rab9 promoter-luciferase reporter, luminescence, 24 h | Potency, µM (titrated, usually from 9.22 µM), for the others: at the top dose activation, negative = inhibition, hits mostly activators; also: % of control where 0% means no effect; nearly all actives have a fitted effect of over 60% in size
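Stable Rab9-luc Huh7, 1500 cells/well, 2 h settle; cmpd in DMSO, 24 h, 37 °C/5% CO2; luciferase reagent 10 min RT; luminescence.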
ELG1 repair inh = inhibitors of ELG1-dependent DNA repair in HEK293T cells. HEK293T ELG1-luciferase reporter, luminescence, 16 h; DNA damage induced by 5-fluorouridine. Potency, µM (series often up to 46.1 µM), for the others: at the top dose activity change, negative = inhibition, actives largely listed as inhibitors. hit rate 2.3% among 330,000; also: % is scaled to controls: 0 for no effect and ±100 for the full control effect; nearly all actives have a fitted effect of over 55% in size
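HEK293T cells expressing luciferase-tagged ELG1 (2,000/well) received 5-Fluorouridine plus compound or DMSO for 16 hr at 37 °C. Luciferase was read by ONE-Glo luminescence after 30 min at room temperature.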
FLuc modulator = counter-screen for miR-21 project: firefly luciferase inhibitors or activators | P08659 | purified FLuc, Km substrates, luminescence inhibition | Potency, µM (top dose mostly 57.5 µM), without a hit: at the top dose activity change, negative = inhibition, most hits filed as inhibitors | hit rate 6.9% among 360,000 | AID 588342;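 also: plate controls were vehicle for no effect and reference inhibitor for full effect; nearly all actives have a fitted effect of over 55% in size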
Target sequence (P08659 whole entry, looked up): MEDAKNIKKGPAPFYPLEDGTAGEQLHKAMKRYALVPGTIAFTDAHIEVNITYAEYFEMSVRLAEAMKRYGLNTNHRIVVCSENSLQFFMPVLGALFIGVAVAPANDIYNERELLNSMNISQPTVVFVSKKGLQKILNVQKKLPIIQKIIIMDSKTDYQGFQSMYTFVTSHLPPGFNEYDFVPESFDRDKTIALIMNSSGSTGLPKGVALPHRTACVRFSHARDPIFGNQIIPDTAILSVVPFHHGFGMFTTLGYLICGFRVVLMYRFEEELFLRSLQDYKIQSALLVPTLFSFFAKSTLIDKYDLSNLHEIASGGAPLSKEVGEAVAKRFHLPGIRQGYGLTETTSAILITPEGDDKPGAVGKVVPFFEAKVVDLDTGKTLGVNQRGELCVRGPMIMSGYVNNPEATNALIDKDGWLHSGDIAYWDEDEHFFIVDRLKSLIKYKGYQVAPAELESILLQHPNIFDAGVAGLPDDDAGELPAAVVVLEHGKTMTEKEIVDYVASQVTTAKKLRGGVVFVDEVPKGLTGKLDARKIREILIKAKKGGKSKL
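Purified P. pyralis luciferase, 10 nM final, with Km-level 10 uM D-luciferin and 10 uM ATP in 50 mM Tris acetate pH 7.5, 10 mM Mg acetate, 0.01% Tween-20, 0.05% BSA; 6-point qHTS titration about 60 µM downward; luminescence read.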
* marks the source's active call; other numbers are inactive results; ? = inconclusive; . = no result shown; [ ] = remark or other dose. In the library only some 9.4% were active in any assay of this set; here they are far more common. Calls follow the shape of the dose curve; as a rule, active = well fitted curve in the direction sought with a large enough effect; inconclusive = small, poorly fitted or top-dose-only effect, or another doubt; inactive = no such curve, though single readings can be large; an effect the other way counts as inactive or inconclusive. Potency is read from the fitted curve at half-maximal effect.

SMILES | ELG1 genotoxic | SMN2 splice enh | NPC1 prom act | Rab9 prom act | ELG1 repair inh | FLuc modulator
CCCCc1ccc(NC(=O)CC(C)(C)C)cc1 | 15% | . | ? | ? | ? | 15µM*
COc1cccc(CNC(=O)Cc2ccc(NC(=O)N3CCSc4ncccc43)cc2)c1OC | . | . | . | . | . | -12%
COc1cccc(/C=C/C(=O)Nc2ccc(OC)nc2)c1 | 6% | 1%[1.84 µM] | 27% | 25% | 18% | 11µM*
COc1cc(/C=C2\SC(=S)N(C(C(=O)O)c3ccccc3)C2=O)ccc1O (stereo unspecified) | 0% | . | 1% | 2% | 8% | 19µM*
CCOc1ccccc1CNC(=O)c1oc2c(c1C)-c1[nH]ncc1CC2 | . | . | . | . | . | 2%
CCn1cc(-c2cc(C(=O)O)c3ccccc3n2)c(C)n1 | 1% | -11% | -4% | -2% | 12% | 9.5µM*
NS(=O)(=O)c1ccc(N=Nc2c(-c3ccccc3)[nH]n(-c3nc(-c4ccccc4)cs3)c2=O)cc1 | -14% | -79% | -13% | -13% | 5.2µM* | 0%
C[n+]1c2n(c3ccccc31)N=C(c1ccc(-c3ccccc3)cc1)CS2 | -9% | . | -25% | -28% | ? | 3%
Cc1cc(C)cc(-n2ccnc2SCC(=O)Nc2ccc(C)cc2C)c1 | . | . | . | . | . | -18%
CN(C)S(=O)(=O)c1cccc(NC(=O)c2cc(-c3cccs3)nn2-c2cccc(Cl)c2)c1 | -2% | -16% | -7% | 0% | 12µM* | 3%
Cn1c(SCc2ccc(F)cc2)nc2ccc(C(=O)NCc3ccc(F)cc3)cc21 | . | -5% | . | . | . | 2%
Cn1c(-c2ccc(Br)o2)nc2ccccc21 | ? | 13µM* | 1.4µM* | 1.4µM* | ? | 2.4µM*
O=C(O)/C=C\c1ccc(Cn2ccnc2)cc1 | . | 0%[20.6 µM] | . | . | . | .
COc1ccc(-n2c(SCC(=O)Nc3cccc(C)c3C)nc3c([nH]c4ccccc43)c2=O)cc1 | . | . | . | . | . | -3%
O=C(CSc1nc2ccccc2s1)NCC1CCCO1 (stereo unspecified) | 10% | . | 1% | 19% | 19% | -8%
CCN(CC)C(=O)c1ccc(Nc2nnc(-c3ccc(O)cc3)c3ccccc23)cc1 | -1% | . | -6% | -1% | 16µM* | -13%
CN(C)c1nc2c(Br)c(Br)c(Br)c(Br)c2[nH]1 | . | 12% | -38%[46.1 µM] | -39%[46.1 µM] | . | .
Cc1nnc(NC(=O)c2ccc3c(c2)C(=O)N(CC2CCCO2)C3=O)s1 (stereo unspecified) | 7% | -3% | -2% | 2% | ? | 5.4µM*
CCCCNC(=S)NNC(=O)c1cc(C2CC2)nc2ccccc12 | 1% | . | -6% | 1% | 0% | 24µM*
Cc1cc(C(=O)N/N=C/c2ccc([N+](=O)[O-])s2)c2ccccc2n1 | -13% | . | 0% | 15% | 21µM* | -8%
O=C(NC1CCCC1)C(c1ccccc1)N(Cc1ccc2c(c1)OCO2)C(=O)Cc1cccs1 (stereo unspecified) | -8% | -8% | -5% | -5% | ? | 2%
Cc1nc(Nc2ccc(S(=O)(=O)N3CCCCC3C)cc2)c2nnn(Cc3ccccc3)c2n1 (stereo unspecified) | -5% | -40% | -16% | -7% | 7.3µM* | -3%
Cc1ccc(C)c(N2CCN(C(=O)CCS(=O)(=O)c3cc(Br)cc4c3N(C(=O)C3CC3)CC4)CC2)c1 | . | -6% | . | . | . | ?
COc1ccc(C(=O)NNC(=O)C(=O)Nc2cccc3ccccc23)cc1 | 4% | . | -1% | 10% | 2% | -8%
COc1ccc(CCCNC(=O)C2CCC(=O)N(Cc3ccccc3F)C2)cc1 (stereo unspecified) | 0% | . | 3% | 0% | 20% | -6%
Cc1cc(C)n(-c2ccc(C(=O)Nc3ccc(S(=O)(=O)N(C)C)cc3)cc2)n1 | -7% | -68% | -2% | 0% | ? | 4%
CC(C)Oc1ccc(CNC(=O)CN2C(=O)c3cccnc3Oc3ccc(Cl)cc32)cc1 | . | . | . | . | . | -13%
O=C(Nc1ccc(F)cc1)c1ccc(CSc2ccccc2)o1 | 7% | -4% | -1% | 1% | ? | 15µM*
Oc1c(C(c2ccccc2F)N2CCC3(CC2)OCCO3)sc2nc(-c3ccco3)nn12 (stereo unspecified) | . | . | . | . | . | -16%
O=C(Cn1c(/C=C/c2ccccc2)nc2ccccc21)Nc1ccc(F)cc1 | ? | ? | 21% | ? | ? | 4.8µM*
